Screening results: PubChem, NMMLSC
The list is not random: actives were taken first. Their share in the collection is about 1.2%.
GSH bead fluor: GSH bead compound fluorescence profile; GSH beads flow cytometry, compound fluorescence 488/530 nm; active compounds read high; AID 1776; hit rate 0.25% among 190,000; fluorescence (KMESF) at 10 µM; in the data active means fluorescence above about 89;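 further: glutathione beads carrying GST-tagged Bcl family fusion proteins plus one bare bead set; values are compound well signal with DMSO vehicle wells as background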
RGS8-Gao: regulators of human RGS8-Galphao interaction; P09471; multiplexed bead flow cytometry, RGS8-Galphao binding; actives lie on both sides; response (percent of control binding), % at 10 µM; hit rate 0.34% among 220,000; AID 1423; in the data active means response below about 60% or above about 140%; inactive means in between;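 further: Galphao activated as the GDP aluminium fluoride complex binding bead-coupled RGS8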
Target sequence (P09471 whole entry, looked up): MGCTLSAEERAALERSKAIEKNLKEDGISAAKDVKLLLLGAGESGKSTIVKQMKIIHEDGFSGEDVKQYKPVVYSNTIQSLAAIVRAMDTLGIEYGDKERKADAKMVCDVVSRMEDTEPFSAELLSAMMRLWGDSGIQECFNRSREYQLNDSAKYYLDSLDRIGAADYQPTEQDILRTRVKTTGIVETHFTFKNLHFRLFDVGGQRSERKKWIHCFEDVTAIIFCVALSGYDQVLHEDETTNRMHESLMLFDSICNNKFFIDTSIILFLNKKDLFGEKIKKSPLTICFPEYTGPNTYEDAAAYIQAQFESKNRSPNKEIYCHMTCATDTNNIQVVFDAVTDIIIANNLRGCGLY
Avidin bead fluor: compound fluoresces at 488/530 nm on avidin beads | hit rate 0.38% among 220,000 | fluorescence (KMESF) at 10 µM | AID 1775 | compound fluorescence 488/530 nm, flow cytometry; active compounds read high; in the data active means fluorescence above about 47
RGS4-Gao reg: modulates binding of RGS4 to human Galphao | P09471 | Multiplexed bead flow cytometry; actives lie on both sides | binding response (% of control), % at 10 µM | hit rate 0.33% among 220,000; in the data active means binding response below about 49% or above about 150%; inactive means in between;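 further: fluorescent Galphao activated with aluminum fluoride binding bead-coupled RGS4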
RGS7-Gao: human RGS7-Galphao interaction regulation; AID 1439; Multiplexed bead flow cytometry, RGS7-Galphao binding; actives lie on both sides; binding response (% of control), % at 10 µM; hit rate 0.35% among 220,000; P09471; in the data active means binding response below about 49% or above about 150%; inconclusive means no clear call, values can overlap the other calls; inactive means in between;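 further: fluorescent Galphao held in activated GDP-AlF4 state binding bead-coupled RGS7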
RGS16-Gao HTS: RGS16-Galphao interaction regulator (human) | O15492+P09471 | bead-based flow cytometry RGS16-Galphao binding, fluorescence; actives lie on both sides | binding response (% of control), % at 10 µM | hit rate 0.38% among 220,000 | AID 1441; call rule not given here;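 further: Galphao activated by GDP with aluminum fluoride before binding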
Active calls of the source: *; ? = inconclusive; . = not tested or not shown; [ ] = remark or other dose.

SMILES	GSH bead fluor	RGS8-Gao	Avidin bead fluor	RGS4-Gao reg	RGS7-Gao	RGS16-Gao HTS
O=C(NCc1ccco1)C(C(=O)c1ccc(F)cc1)n1ccccc1=O (stereo unspecified)	22	100	5	101	98	95
O=C1CC(c2ccccc2)=Nc2ccccc2N1	37	101	13	103	100	97
CCc1cccc(CC)c1NC(=O)COC(=O)CC1c2ccccc2CCN1S(=O)(=O)c1ccccc1 (stereo unspecified)	12	98	78*	104	128	97
COc1ccc([N+](=O)[O-])cc1/C=N/Nc1nn[nH]n1	10	100	23	98	95	103
CCOC(=O)C1CCN(C(=O)CSc2ccc(Br)cc2)CC1	14	100	15	111	110	106
CCOc1ccc(OCC)c(NC(=O)C2CCCN(c3ncccn3)C2)c1 (stereo unspecified)	264*	103	7	104	103	105
O=C1OCC(CO)(CO)N=C1NNc1ccccc1Cl	8	98	11	95	99	96
CC(Nc1n[nH]c(=S)[nH]c1=O)C(=O)OCc1ccccc1 (stereo unspecified)	238*	96	6	112	102	59
CC(NC(=O)C1CCCN(C(=O)N(C)C)C1)c1ccccc1 (stereo unspecified)	24	99	23	97	97	95
Cc1ccc(NC(=O)CS(=O)CC(=O)NC(C)CCc2ccco2)cc1Cl (stereo unspecified)	26	97	72*	97	116	98
O=C(Cn1cnc2ccccc21)NCc1ccccc1	33	101	58*	105	136	103
CCN1/C(=C/c2ccc3cc(C)ccc3[n+]2CC)Sc2ccccc21	7	110	11	169*[activator]	225*[activator]	110
Cc1c(C(=O)OC2CCCCC2)[nH]c2c1C(=O)CC(C)(C)C2	13	101	48*	100	102	103
C=CCn1c(SCC(=O)NC(=O)NCc2ccco2)nc2sc(CC)cc2c1=O	267*	101	5	89	90	100
COc1cc(-c2csc(N3CCOCC3)n2)cc(OC)c1OC	263*	101	7	102	102	105
O=C(Cc1ccc([N+](=O)[O-])cc1)N1N=C(C2CC2)CC1(O)C(F)(F)F (stereo unspecified)	23	96	5	92	79	93
CN(C)c1ccc(/C=N/OC(=O)Nc2ccccc2Cl)cc1	9	103	23	101	101	105
COc1ccc2c(c1)CCCC21NC(=O)N(CC(=O)NC(=O)NCc2ccccc2)C1=O (stereo unspecified)	11	101	4	103	107	102
CCOC(=O)C1CCCN(C(=O)COC(=O)C2=COCCO2)C1 (stereo unspecified)	12	99	71*	104	119	103
O=C(CCCn1c(=O)c2ccccc2n(Cc2ccccc2)c1=O)NCc1ccco1	10	109	60*	127	122	136
Cc1c(Cc2ccc3c(c2)OCO3)sc(NC(=O)c2ccc3ccccc3c2)c1C(N)=O	13	29*	1	20*	35*	11*
COc1ccc(C(=O)N2CCOC2CNC(=O)C(=O)NCc2ccco2)cc1 (stereo unspecified)	14	102	10	104	104	101
COc1ccc(-c2cnn(-c3ccccc3)c2N)cc1OC	20	100	15	98	101	87
O=C(COc1ccc(-c2nnco2)cc1)NC1CCCc2ccccc21 (stereo unspecified)	233*	90	4	82	85	78
COc1ccc(S(=O)(=O)Nc2nncs2)cc1	20	104	49*	103	109	116
Cn1c(SCCCC(=O)c2ccc(F)cc2)nnc1-c1ccncc1	16	100	9	100	102	105
COC(=O)C1CCN(C(=O)C(C)Oc2ccc(Cl)cc2Cl)CC1 (stereo unspecified)	28	102	57*	108	138	104
Nc1nc2ccc(O)cc2s1	187*	102	5	95	101	102
O=S(=O)(Nc1ccc(Cc2ccncc2)cc1)c1ccc(Br)cc1	20	12*	-2	22*	15*	1.0*
